Experimental data as given in PubChem BioAssay (Tox21).
Where “and” joins values, the source holds several entries; their conditions need not be identical. Identical values can stand only once. Records with an inconclusive call do not appear. Where a structure was tested more than once in an assay, its records may differ in their call. Calls of active or inactive are those of the source. Unless noted, calls come from the whole dose curve; as a rule, active = well fitted curve in the direction sought with a large enough effect in the repeat runs; inconclusive = weak or mixed curves; inactive = no such curve, though single readings can be large; an effect the other way counts as inactive or inconclusive.

Legend:
[1] = biological target: Aryl hydrocarbon receptor (Homo sapiens) (UniProt P35869); assay: qHTS assay to identify small molecule that activate the aryl hydrocarbon receptor (AhR) signaling pathway (AID 743085); note: nearly all actives have a fitted effect of over 15% in size; note: potency is the fitted concentration of half-maximal effect;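 for activation: HG2L7.5c1 human HepG2 liver cells with stably integrated DRE-driven firefly reporter; series mostly up to about 70 µM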
Chain of Aryl hydrocarbon receptor (Homo sapiens) (P35869 whole entry, looked up): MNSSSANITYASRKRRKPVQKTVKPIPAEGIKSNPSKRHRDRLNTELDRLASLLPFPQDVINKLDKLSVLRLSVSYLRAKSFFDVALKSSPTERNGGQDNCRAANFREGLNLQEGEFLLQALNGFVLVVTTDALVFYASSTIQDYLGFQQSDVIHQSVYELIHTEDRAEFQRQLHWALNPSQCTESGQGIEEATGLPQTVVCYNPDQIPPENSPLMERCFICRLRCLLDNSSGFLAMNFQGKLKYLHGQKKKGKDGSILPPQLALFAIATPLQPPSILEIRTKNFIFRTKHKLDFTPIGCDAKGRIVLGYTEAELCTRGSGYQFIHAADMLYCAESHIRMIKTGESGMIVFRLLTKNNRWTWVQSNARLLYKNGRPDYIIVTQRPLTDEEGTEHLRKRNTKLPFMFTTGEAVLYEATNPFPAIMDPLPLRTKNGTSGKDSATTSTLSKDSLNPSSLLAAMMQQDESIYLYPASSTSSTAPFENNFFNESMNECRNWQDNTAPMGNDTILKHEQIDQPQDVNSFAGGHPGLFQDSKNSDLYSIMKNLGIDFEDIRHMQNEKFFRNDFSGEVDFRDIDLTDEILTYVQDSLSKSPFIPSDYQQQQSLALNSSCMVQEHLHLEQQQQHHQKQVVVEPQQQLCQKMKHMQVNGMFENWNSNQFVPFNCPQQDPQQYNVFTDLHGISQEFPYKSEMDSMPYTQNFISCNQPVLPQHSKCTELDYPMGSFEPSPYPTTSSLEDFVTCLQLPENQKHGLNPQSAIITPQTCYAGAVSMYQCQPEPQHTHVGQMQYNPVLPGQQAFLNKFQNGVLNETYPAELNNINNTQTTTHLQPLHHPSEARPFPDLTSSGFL
Method in brief: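 Steps: seed HepG2-AhR-luc cells; allow 5 h at 37C; pin-transfer test compound or vehicle; incubate 24 h at 37C; add viability dye (30 min, 37C) and read fluorescence; add luciferase substrate (30 min, RT) and read luminescence.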

[2] = biological target: Peroxisome proliferator-activated receptor gamma (Homo sapiens) (UniProt P37231); assay: qHTS assay to identify small molecule agonists of the peroxisome proliferator-activated receptor gamma (PPARg) signaling pathway (AID 743094; active = well fitted activation curve with a large enough effect in the signal ratio in the repeat runs, not every such curve was filed as active; the % refers to the signal ratio; note: potency is the fitted concentration of half-maximal effect)
Chain of Peroxisome proliferator-activated receptor gamma (Homo sapiens) (P37231 whole entry, looked up): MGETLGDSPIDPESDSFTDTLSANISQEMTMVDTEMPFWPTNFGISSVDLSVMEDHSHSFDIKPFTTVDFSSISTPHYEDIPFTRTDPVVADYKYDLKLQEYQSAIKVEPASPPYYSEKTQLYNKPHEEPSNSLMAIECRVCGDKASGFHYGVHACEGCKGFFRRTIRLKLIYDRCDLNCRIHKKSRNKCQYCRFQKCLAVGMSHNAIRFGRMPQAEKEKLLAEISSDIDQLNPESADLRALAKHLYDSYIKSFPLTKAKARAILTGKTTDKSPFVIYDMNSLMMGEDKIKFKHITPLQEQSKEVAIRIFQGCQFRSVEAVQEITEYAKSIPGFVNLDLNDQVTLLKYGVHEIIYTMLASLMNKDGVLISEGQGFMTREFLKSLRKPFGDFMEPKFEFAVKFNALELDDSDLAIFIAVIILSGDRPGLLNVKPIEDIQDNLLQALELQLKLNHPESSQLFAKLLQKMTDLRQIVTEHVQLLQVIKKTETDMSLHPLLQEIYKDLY
Method in brief: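 Agonism was assessed in a beta-lactamase reporter system, HEK293H cells with a stably integrated UAS-bla construct under PPARg control; the 17 h treatment at 37C preceded a 1 h room-temperature FRET substrate read.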

[3] = qHTS assay for small molecule agonists of the antioxidant response element (ARE) signaling pathway - cell viability counter screen (AID 743203; calls by dose curve; note: nearly all actives have a fitted effect of over 55% in size; note: potency is the fitted concentration of half-maximal effect)
Method in brief: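 ATP content via CellTiter-Glo luminescence served as the viability measure. Cells: ARE-bla HepG2, 2,000 per well. Exposure: 16 hrs, 37C/5% CO2.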

[4] = qHTS assay for small molecule activators of the heat shock response signaling pathway - cell viability counter screen (AID 743209); note: nearly all actives have a fitted effect of over 50% in size; note: potency is the fitted concentration of half-maximal effect
Method in brief: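 Compounds dissolved in DMSO were added to overnight-plated HSE-bla HeLa cells and left 5 h at 37 C. Cell viability was quantified by luminescence using CellTiter-Glo.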

[5] = qHTS assay for small molecule activators of the heat shock response signaling pathway (AID 743210; active = well fitted activation curve with a large enough effect in the signal ratio in the repeat runs, with a control signal flat, not every such curve was filed as active; the % refers to the signal ratio; note: series mostly up to about 63 µM)
Method in brief: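 Compound exposure lasted 5 h at 37 C in HeLa cells carrying a heat-shock-element-driven beta-lactamase reporter. Read-out: fluorescence intensity after 2.5 h room-temperature loading with LiveBLAzer B/G FRET substrate.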

[6] = qHTS assay to identify small molecule agonists of the peroxisome proliferator-activated receptor delta (PPARd) signaling pathway - cell viability counter screen (AID 743211); note: nearly all actives have a fitted effect of over 55% in size; note: potency is the fitted concentration of half-maximal effect
Method in brief: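 Viability of GeneBLAzer PPARd UAS-bla HEK293H cells was assessed after 17 h compound incubation at 37C, using CellTiter-Glo reagent added after the reporter read and luminescence recorded 30 min later.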

[7] = biological target: Bile acid receptor (Homo sapiens) (UniProt Q96RI1); assay: qHTS assay to identify small molecule antagonists of the farnesoid-X-receptor (FXR) signaling pathway (AID 743217; active = well fitted inhibition curve with a large enough effect in the signal ratio in the repeat runs, not every such curve was filed as active; the % refers to the signal ratio)
Chain of Bile acid receptor (Homo sapiens) (Q96RI1 whole entry, looked up): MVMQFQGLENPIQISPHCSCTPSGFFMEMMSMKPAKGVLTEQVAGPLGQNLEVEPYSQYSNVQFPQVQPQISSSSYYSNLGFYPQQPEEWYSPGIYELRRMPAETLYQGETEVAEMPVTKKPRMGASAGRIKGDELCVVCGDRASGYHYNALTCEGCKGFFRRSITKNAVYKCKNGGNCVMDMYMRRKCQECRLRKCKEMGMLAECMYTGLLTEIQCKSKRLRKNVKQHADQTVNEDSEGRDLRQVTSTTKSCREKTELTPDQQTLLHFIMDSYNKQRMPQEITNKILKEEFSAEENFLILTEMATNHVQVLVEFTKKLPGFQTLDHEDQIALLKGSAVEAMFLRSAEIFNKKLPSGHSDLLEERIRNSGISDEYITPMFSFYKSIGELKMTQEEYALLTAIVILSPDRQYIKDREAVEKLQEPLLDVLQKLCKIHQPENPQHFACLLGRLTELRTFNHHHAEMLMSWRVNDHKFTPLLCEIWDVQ
Method in brief: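 Test compounds are pin-transferred onto FXR-bla HEK 293T cells, then chenodeoxycholic acid is added at 50 uM final. After 16 h at 37 °C, LiveBLAzer B/G substrate is applied for 2 h at room temperature and fluorescence read.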

[8] = qHTS assay to identify small molecule agonists of the farnesoid-X-receptor (FXR) signaling pathway - cell viability counter screen (AID 743218); note: nearly all actives have a fitted effect of over 45% in size; note: potency is the fitted concentration of half-maximal effect
Method in brief: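 Quantitative HTS counter screen measuring ATP-based viability via CellTiter-Glo luminescence in HEK 293T cells carrying a UAS-driven beta-lactamase reporter, after 16 h compound exposure at 37 C.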

[9] = qHTS assay to identify small molecule antagonists of the farnesoid-X-receptor (FXR) signaling pathway - cell viability counter screen (AID 743221; active = well fitted cell-killing curve with a large enough effect in the repeat runs, not every such curve was filed as active; note: nearly all actives have a fitted effect of over 50% in size; note: potency is the fitted concentration of half-maximal effect)
Method in brief: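 Quantitative HTS of the Tox21 10K library run in parallel with the beta-lactamase reporter read. HEK 293T cells carrying a UAS-driven bla reporter got compound and 50 uM CDCA (final) for 16 h; ATP-based luminescence followed.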

[10] = qHTS assay to identify small molecule that activate the aryl hydrocarbon receptor (AhR) signaling pathway - cell viability counter screen (AID 743086); note: nearly all actives have a fitted effect of over 45% in size; note: potency is the fitted concentration of half-maximal effect
Method in brief: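 Cytotoxicity counter screen: CellTiter-Fluor signal (30 min, 37 C) in 4000 HepG2 cells/well carrying the DRE-luciferase reporter, following 24 h compound exposure at 37 C.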

[11] = qHTS assay to identify small molecule antagonists of the peroxisome proliferator-activated receptor gamma (PPARg) signaling pathway - cell viability counter screen (AID 743194); note: nearly all actives have a fitted effect of over 55% in size; note: potency is the fitted concentration of half-maximal effect
Method in brief: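 Viability was measured as CellTiter-Glo luminescence in GeneBLAzer PPARg UAS-bla HEK293H cells. These cells had been exposed 17 h at 37 C to compounds together with rosiglitazone at 50 nM final, with the beta-lactamase readout taken in the same wells.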

[12] = biological target: Bile acid receptor (Homo sapiens) (UniProt Q96RI1); assay: qHTS assay to identify small molecule agonists of the farnesoid-X-receptor (FXR) signaling pathway (AID 743220; active = well fitted activation curve with a large enough effect in the signal ratio in the repeat runs, not every such curve was filed as active; the % refers to the signal ratio)
Method in brief: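 FXR-UAS-bla HEK 293T cells carrying a UAS-driven beta-lactamase reporter were plated for 5 h at 37C/5% CO2, then exposed to DMSO-dissolved Tox21 10K compounds for 16 h at 37C. A LiveBLAzer B/G FRET substrate was loaded for 2 h at room temperature before fluorescence reading.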

[13] = biological target: Peroxisome proliferator-activated receptor delta (Homo sapiens) (UniProt Q03181); assay: qHTS assay to identify small molecule agonists of the peroxisome proliferator-activated receptor delta (PPARd) signaling pathway (AID 743212; calls by dose curve)
Chain of Peroxisome proliferator-activated receptor delta (Homo sapiens) (Q03181 whole entry, looked up): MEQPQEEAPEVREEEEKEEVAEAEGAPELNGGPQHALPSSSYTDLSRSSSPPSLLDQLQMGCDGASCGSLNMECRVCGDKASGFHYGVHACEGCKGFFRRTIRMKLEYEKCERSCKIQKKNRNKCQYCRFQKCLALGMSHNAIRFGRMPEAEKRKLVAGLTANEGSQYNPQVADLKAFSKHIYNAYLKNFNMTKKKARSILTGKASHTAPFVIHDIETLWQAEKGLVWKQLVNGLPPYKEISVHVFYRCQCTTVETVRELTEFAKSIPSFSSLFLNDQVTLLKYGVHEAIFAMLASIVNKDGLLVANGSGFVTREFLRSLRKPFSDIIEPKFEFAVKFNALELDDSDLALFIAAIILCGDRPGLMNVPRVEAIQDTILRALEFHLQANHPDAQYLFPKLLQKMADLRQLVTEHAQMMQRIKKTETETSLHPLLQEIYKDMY
Method in brief: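 Beta-lactamase reporter readout: a ratiometric FRET signal from the LiveBLAzer substrate after 2 h at room temperature. Compound exposure at 37 °C in PPARδ-bla HEK293H cells driven by an upstream activator sequence.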

[14] = biological target: Peroxisome proliferator-activated receptor delta (Homo sapiens) (UniProt Q03181); assay: qHTS assay to identify small molecule antagonists of the peroxisome proliferator-activated receptor delta (PPARd) signaling pathway (AID 743215; active = well fitted inhibition curve with a large enough effect in the signal ratio in the repeat runs, not every such curve was filed as active; the % refers to the signal ratio;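 note: cells stimulated with agonist L165041 at 300 nM final during compound exposure; series mostly up to about 62 µM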)
Method in brief: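 Here, a reporter line (HEK293H, beta-lactamase under a UAS) measures PPARd signaling. Compounds are tested against agonist L165041 at 300 nM final concentration over 17 h at 37 C, with fluorescence read after substrate.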

[15] = biological target: Vitamin D3 receptor (Homo sapiens) (UniProt P11473); assay: qHTS assay to identify small molecule agonists of the vitamin D receptor (VDR) signaling pathway (AID 743222; calls by dose curve)
Chain of Vitamin D3 receptor (Homo sapiens) (P11473 whole entry, looked up): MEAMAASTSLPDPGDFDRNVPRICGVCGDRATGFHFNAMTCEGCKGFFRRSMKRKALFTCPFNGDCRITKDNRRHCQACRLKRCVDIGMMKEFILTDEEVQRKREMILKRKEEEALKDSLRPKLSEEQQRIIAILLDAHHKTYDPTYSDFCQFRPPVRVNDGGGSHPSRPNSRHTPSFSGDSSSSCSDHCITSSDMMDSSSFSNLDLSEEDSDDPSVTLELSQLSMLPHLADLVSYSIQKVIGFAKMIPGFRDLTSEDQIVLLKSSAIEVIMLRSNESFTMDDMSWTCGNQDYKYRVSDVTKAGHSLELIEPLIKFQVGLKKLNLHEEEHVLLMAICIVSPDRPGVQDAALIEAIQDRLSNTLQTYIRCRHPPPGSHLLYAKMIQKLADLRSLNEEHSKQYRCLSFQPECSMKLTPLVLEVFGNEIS
Method in brief: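 Tox21 cell reporter format: VDR-bla line, 16 h compound exposure in 5% CO2 at 37C, then fluorescence intensity after 2 h with LiveBLAzer B/G FRET substrate.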

[16] = qHTS assay to identify small molecule antagonists of the peroxisome proliferator-activated receptor delta (PPARd) signaling pathway - cell viability counter screen (AID 743213); note: nearly all actives have a fitted effect of over 50% in size; note: potency is the fitted concentration of half-maximal effect
Method in brief: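 Luminescence from CellTiter-Glo, added after the bla read and incubated 30 min at room temperature, gives viability of HEK293H PPARd-bla cells exposed to compounds for 17 h at 37 C with 300 nM L165041.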

[17] = biological target: Vitamin D3 receptor (Homo sapiens) (UniProt P11473); assay: qHTS assay to identify small molecule antagonists of the vitamin D receptor (VDR) signaling pathway (AID 743223; active = well fitted inhibition curve with a large enough effect in the signal ratio in the repeat runs, not every such curve was filed as active; the % refers to the signal ratio)
Method in brief: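 Fluorescence from LiveBLAzer B/G FRET substrate, read after 2 h at room temperature, reflects beta-lactamase reporter activity in VDR-bla cells treated 16 h at 37C with compounds and agonist 1alpha,25-dihydroxyvitamin D3 (3 nM final).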

[18] = qHTS assay for small molecule agonists of the antioxidant response element (ARE) signaling pathway (AID 743202; active = well fitted activation curve with a large enough effect in the signal ratio in the repeat runs, not every such curve was filed as active; the % refers to the signal ratio; note: potency is the fitted concentration of half-maximal effect)
Method in brief: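 After 16 hours of compound treatment at 37 C, HepG2 cells with a stably integrated ARE-driven beta-lactamase reporter were loaded 2 hours at room temperature with LiveBLAzer B/G FRET substrate and fluorescence intensity measured.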

Measured: Potency

COc1cc(C(C)C)c2c(c1)S(=O)(=O)N(COc1cc(=O)n3cccc(OCCN4CCCCC4)c3n1)C2=O
inactive: [1] | [2] | [3] | [4] | [5] | [6] | [7] | [8] | [9]

CC(C)(c1cc(Br)c(O)c(Br)c1)c1cc(Br)c(O)c(Br)c1
inactive: [10] | [8] | [12] | [9]
active: [11] 54.8 µM and 43.5 µM and 46.3 µM | [3] 60.9 µM and 57.9 µM

CC(C)c1cccc(C(C)C)c1N1C(=O)c2ccc(O)cc2C1=O
inactive: [1] | [2] | [4] | [8]

NC(=O)C(=O)N/N=C/c1ccc([N+](=O)[O-])o1
inactive: [10] | [2] | [3] | [6] | [13] | [14] | [8] | [9]

CCCCCCCC/C=C\CCCCCCCC(=O)N(C)CC(=O)O
active: [2] 6.92 µM | [4] 21.9 µM | [6] 38.9 µM | [8] 38.9 µM | [9] 54.9 µM
inactive: [1]

CCCCCCOc1ccc(O)cc1
inactive: [10] | [3] | [4] | [5] | [6] | [13] | [14] | [8] | [9] | [15]

CCC1(c2cnc[nH]2)Cc2ccccc2C1
inactive: [11] | [3] | [4] | [6] | [13] | [16] | [8] | [17]

COC(=O)C1=C(C)NC(C)=C(C(=O)OCCCN2CCC(c3ccccc3)(c3ccccc3)CC2)C1c1cccc([N+](=O)[O-])c1 (stereo not given)
inactive: [4]
active: [10] 29.8 µM | [6] 10.6 µM | [16] 11.9 µM | [8] 11.9 µM | [9] 26.6 µM

C[n+]1c2cc(N)ccc2cc2ccc(N)cc21 (tested in a mixture with another compound)
inactive: [3] | [5] | [9]
active: [1] 9.44 µM | [4] 29.8 µM | [8] 15 µM

Nc1ccc2cc3ccc(N)cc3nc2c1
inactive: [5] | [9]
active: [1] 11.9 µM and 6.11 µM | [3] 24.3 µM and 29.8 µM | [4] 43.6 µM
3.89 µM (active) and inactive: [8]

O=C(NO)c1ccccc1
inactive: [1] | [10] | [4] | [5]

COC(=O)[C@]1(C)CCC[C@@]2(C)[C@H]1CC=C1C=C(C(C)C)CC[C@@H]12
inactive: [10] | [3] | [16] | [7] | [15] | [17]
active: [11] 54.9 µM

C=CC(=O)OCCC#N
active: [18] 34.6 µM
not listed: [2] | [4] | [5] | [6] | [11] | [13]
inactive: all other assays above

Brc1ccccc1-c1ccccc1
inactive: [10] | [13] | [9] | [15]

CC(C)(C)c1cc(/C=C2\SC(=N)NC2=O)cc(C(C)(C)C)c1O
active: [11] 43.6 µM | [3] 24.3 µM | [4] 43.6 µM | [16] 54.9 µM | [8] 43.6 µM
inactive: [1]

CC1CCCCN1CCCOC(=O)c1ccc(OC2CCCCC2)cc1 (stereo not given)
not listed: [1] | [2] | [6] | [8] | [10] | [11] | [18]
inactive: all other assays above

CC1=C(/C=C/C(C)=C/C=C/C(C)=C\C=O)C(C)(C)CCC1
active: [3] 51.6 µM | [6] 41.3 µM | [8] 46.4 µM
inactive: [1] | [10]

CN(C)c1ccc(N=NS(=O)(=O)O)cc1
active: [1] 14.5 µM
inactive: [3] | [4] | [8] | [9]

CCCCCCCCCC(=O)N(C)C
not listed: [1] | [2] | [11] | [13] | [14] | [18]
inactive: all other assays above
